HPGD inh: HPGD (human) dehydrogenase inhibition. AID 894. P15428. purified HPGD, NADH fluorescence kinetic, PGE2 substrate. Potency, µM, without a hit: at the highest dose activity change, negative = inhibition, usual class: inhibitors. 150,000 compounds, 4.3% hits; also: potency is read from the fitted curve at half-maximal effect
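NADH formation kinetics: reaction with 30 uM PGE2 and 1 mM NAD+ (final), 20 nM enzyme, Tris-HCl pH 8 with Tween 20, after 15 min compound preincubation at room temperature. Fluorescence change, last versus first of five reads.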
ALDH1A1 block: ALDH1A1 (human) enzyme inhibition | P00352 | Potency, µM (doses to about 75.3 µM), inactives show at the top dose activity, negative = inhibition, hits mostly inhibitors | Purified ALDH1A1, NADH fluorescence, propionaldehyde substrate | 220,000 compounds, 7.3% hits;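 also: potency is read from the fitted curve at half-maximal effect; plate controls were no enzyme wells and a reference inhibitor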
Target sequence (P00352 whole entry, looked up): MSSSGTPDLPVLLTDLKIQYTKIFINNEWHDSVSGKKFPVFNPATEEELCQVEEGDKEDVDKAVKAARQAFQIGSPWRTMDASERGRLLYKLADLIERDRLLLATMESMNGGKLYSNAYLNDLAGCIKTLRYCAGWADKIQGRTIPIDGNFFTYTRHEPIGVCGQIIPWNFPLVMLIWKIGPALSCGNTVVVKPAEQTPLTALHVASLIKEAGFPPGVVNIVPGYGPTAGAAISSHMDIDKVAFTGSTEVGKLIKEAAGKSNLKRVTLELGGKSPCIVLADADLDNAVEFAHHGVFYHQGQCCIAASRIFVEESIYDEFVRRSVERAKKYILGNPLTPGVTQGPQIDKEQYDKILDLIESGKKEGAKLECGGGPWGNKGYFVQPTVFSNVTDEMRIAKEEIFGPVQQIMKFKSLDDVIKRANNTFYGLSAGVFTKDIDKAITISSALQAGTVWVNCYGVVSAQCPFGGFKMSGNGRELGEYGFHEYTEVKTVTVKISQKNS
KDM4E inh: JMJD2E (human) inhibition. B2RXH2. JMJD2E catalytic domain, FDH-coupled NADH fluorescence (FDH is formaldehyde dehydrogenase). Potency, µM (titrated, usually from 57.1 µM), for the others: at the highest dose activity change, negative = inhibition, actives largely listed as inhibitors. 230,000 compounds, 1.6% hits. AID 2147;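 also: potency is read from the fitted curve at half-maximal effect; 0% = wells with enzyme and -100% = buffer wells without enzyme; nearly all actives have a fitted effect of over 50% in size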
PNC assembly inh: perinucleolar compartment assembly inhibition; activity change (PNC), negative = inhibition, % at 10 µM; 140,000 compounds, 3.1% hits; AID 2417; PC3M PTB-GFP, PNC prevalence imaging, 16 h; active compounds read low;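 active = readout at or below -70, meaning at least 70% loss of cells showing the perinucleolar compartment, a nuclear body marking cancer cells; inconclusive = readout between -30 and a set limit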;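 also: plate controls were DMSO wells for no effect and camptothecin positive control wells for full effect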
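PC3M cells stably expressing PTB-GFP, 750–1000 cells/well, treated 16 h at 37 °C with compound (23 nl of library stock), in duplicate. After paraformaldehyde fixation and Hoechst stain, imaged at 20x; PNC prevalence scored by image analysis.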
An asterisk follows results filed as active; u = inconclusive; x = no result given. Only some compounds are listed: those with a hit (about 11% of all), similar ones and a draw of the others. Unless noted, calls follow the shape of the dose curve; as a rule, active = well fitted inhibition curve with a large enough effect (not every such curve was filed as active); inconclusive = small, poorly fitted or top-dose-only effect, or another doubt; inactive = no such curve, though single readings can be large or run the other way. Unless noted, % is scaled to controls: 0 for no effect and ±100 for the full control effect.

SMILES	HPGD inh	ALDH1A1 block	KDM4E inh	PNC assembly inh
CCOC(=O)C1CCN(C(=O)COc2ccc(Cl)cc2C)CC1	-9%	u	1%	-87*
Cc1c(N=C2NC(=O)/C(=C/c3cccc([N+](=O)[O-])c3)S2)c(=O)n(-c2ccccc2)n1C	2.5µM*	6%	-13%	11
CCOc1cccc(NC(=O)c2cccc(F)c2)c1	x	1%	7%	x
Cc1ccc(SCC(=O)NCCN2C(=O)CSC2=O)c(C)c1	-5%	-1%	4%	-100*
CCN(C(=O)c1cc2c(C)nc3ccccc3c2o1)c1cc(Cl)ccc1OC	x	x	-17%	x
Cc1cc(C(=O)CN2C(=O)c3cccc(N)c3C2=O)c(C)n1Cc1cccs1	-27%	u	u	-25
O=C(NCCSc1ccccc1)c1cncc(Br)c1	-17%	25µM*	1%	8
O=C1C(Cl)=C(N2CCCCC2)C(=O)N1Cc1ccccc1	-17%	u	-10%	-104*
[O-]/C(=C(\C(=S)Nc1ccccc1F)[n+]1ccccc1)c1ccc(-c2ccccc2)cc1	x	18µM*	u	x
CCN(CC)c1nc2ccccc2c(N)c1-c1ccccc1	u	14µM*	-2%	-9
CC(C)[C@@H](N)C(=O)N/N=C/c1ccc2ncccc2c1	x	x	-4%	x
O=c1oc2ccccc2c(O)c1/C=C1\C=Nc2ccccc21	2.2µM*	13µM*	-23%	49
Cn1cc(Br)c(C(=O)N/N=C/c2cccc(OC3CSC3)c2)n1	u	-5%	-5%	41
CCn1cc(C(=O)NCC2CCCO2)c(=O)c2cc(S(=O)(=O)N(C)C)ccc21 (stereo unspecified)	-11%	4%	-4%	22
CO/N=C(/C(=O)N[C@@H]1C(=O)N2C(C(=O)O)=C(COC(N)=O)CS[C@H]12)c1ccco1	-2%	u	x	x
